FBPA coupling cs: inhibits coupling enzyme system, counter-screen for aldolase hits. activity change, negative = inhibition, % at 58.2 µM, hits read low. 0.67% of 290,000 active. AID 2472. coupling enzyme system counterscreen, AmpLite Red fluorescence; in the data active = activity change below about -30%
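Compounds tested against the coupling enzymes alone at 57.5 uM final; readout was AmpLite Red fluorescence (525/598 nm) after 20 min at RT.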
NPSR antag: blocks cAMP signaling of the human neuropeptide S receptor; 1% of 220,000 active; Potency, µM (top dose mostly 38.3 µM), inactives show at the highest dose activity change, negative = inhibition, hits mostly inhibitors; CHO-NPSR cells, cAMP TR-FRET, antagonist mode; Q6W5P4; active = well fitted curve in the direction sought with a large enough effect; inconclusive = small, poorly fitted or top-dose-only effect, or another doubt; inactive = no such curve, though single readings can be large; an effect the other way counts as inactive or inconclusive; also: potency is read from the fitted curve at half-maximal effect; nearly all actives have a fitted effect of over 50% in size
KDM4E inh: inhibitors of human JMJD2E histone demethylase; B2RXH2; JMJD2E catalytic domain, FDH-coupled NADH fluorescence (FDH is formaldehyde dehydrogenase); Potency, µM (series often up to 57.1 µM), without a hit: top-dose activity change, negative = inhibition, most hits filed as inhibitors; 1.6% of 230,000 active;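 also: potency is read from the fitted curve at half-maximal effect; 0% = wells with enzyme and -100% = buffer wells without enzyme; nearly all actives have a fitted effect of over 50% in size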
Target sequence (B2RXH2 1-337 limits assumed): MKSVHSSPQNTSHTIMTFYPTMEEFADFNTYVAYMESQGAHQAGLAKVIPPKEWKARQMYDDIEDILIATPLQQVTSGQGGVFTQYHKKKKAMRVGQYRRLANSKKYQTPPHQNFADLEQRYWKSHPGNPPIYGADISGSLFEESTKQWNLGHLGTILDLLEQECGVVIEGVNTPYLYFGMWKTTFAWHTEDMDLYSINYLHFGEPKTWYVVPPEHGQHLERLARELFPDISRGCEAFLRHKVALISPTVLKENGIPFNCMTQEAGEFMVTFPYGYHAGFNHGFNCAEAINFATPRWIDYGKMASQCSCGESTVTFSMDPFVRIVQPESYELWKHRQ
Sfp inh: Sfp phosphopantetheinyl transferase inhibition; 3.5% of 310,000 active; Biochemical Sfp PPTase activity, qHTS; Q9F4F7; Potency, µM, for inactives: largest response in the series, negative = inhibition, hits mostly inhibitors; active = well fitted curve in the direction sought with a large enough effect; inconclusive = small, poorly fitted or top-dose-only effect, or another doubt; inactive = no such curve, though single readings can be large; an effect the other way counts as inactive or inconclusive;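 also: the enzyme is Sfp with the accession as filed and its product quenches rhodamine fluorescence; potency is read from the fitted curve at half-maximal effect; 0% = enzyme reaction without inhibitor and -100% = no enzyme wells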
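Sfp 15 nM + cpd, 15 min RT; start w/ rhodamine-CoA 5 uM, BHQ-2-YbbR 12.5 uM (final); 50 mM Hepes pH 7.6, 10 mM MgCl2, 0.01% NP-40, 0.01% BSA; read 525/598 nm at 0 and 30 min.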
ALDH1A1 block: inhibitors of human aldehyde dehydrogenase 1A1 | P00352 | Purified ALDH1A1, NADH fluorescence, propionaldehyde substrate | Potency, µM (series often up to 75.3 µM), without a hit: at the highest dose activity, negative = inhibition, hits mostly inhibitors | 7.3% of 220,000 active | AID 1030;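 also: potency is read from the fitted curve at half-maximal effect; plate controls were no enzyme wells and a reference inhibitor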
RGS12 GoLoco inh: inhibitors of human Gai1-RGS12 GoLoco interaction (red fluorophore); P63096; Gai1:RGS12 GoLoco peptide FP, rhodamine, 10 min; Potency, µM (doses to about 61.6 µM), inactives show at the highest dose activity, negative = inhibition, usual class: inhibitors; 0.44% of 230,000 active; active = well fitted inhibition curve with a large enough effect, not every such curve was filed as active; inactive = no such curve, though single readings can be large or run the other way; also: potency is read from the fitted curve at half-maximal effect; nearly all actives have a fitted effect of over 30% in size
Target sequence (P63096 whole entry, looked up): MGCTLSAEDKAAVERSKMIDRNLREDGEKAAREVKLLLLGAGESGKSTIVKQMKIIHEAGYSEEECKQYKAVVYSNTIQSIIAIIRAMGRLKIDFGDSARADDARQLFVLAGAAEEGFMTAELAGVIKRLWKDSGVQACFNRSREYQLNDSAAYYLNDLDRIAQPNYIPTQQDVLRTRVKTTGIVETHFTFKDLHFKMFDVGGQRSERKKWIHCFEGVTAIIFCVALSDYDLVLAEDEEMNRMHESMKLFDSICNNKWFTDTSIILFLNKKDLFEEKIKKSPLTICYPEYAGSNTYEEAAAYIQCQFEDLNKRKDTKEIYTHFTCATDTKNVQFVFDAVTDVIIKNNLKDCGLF
Numbers without * were called inactive; u = inconclusive; x = no result given; ! = not confirmed by another sample; [ ] = dose if it differs, or a comment. In the library only some 8.5% were active in any assay of this set; here they are far more common. Unless noted, calls follow the shape of the dose curve; as a rule, active = well fitted inhibition curve with a large enough effect (not every such curve was filed as active); inconclusive = small, poorly fitted or top-dose-only effect, or another doubt; inactive = no such curve, though single readings can be large or run the other way. Unless noted, % is scaled to controls: 0 for no effect and ±100 for the full control effect.

SMILES	FBPA coupling cs	NPSR antag	KDM4E inh	Sfp inh	ALDH1A1 block	RGS12 GoLoco inh
CNc1cc2c(Nc3cccc(Br)c3)ncnc2cn1	-50*	x	x	-1%	x	x
CCC(C)[C@H](NC(=O)Nc1ccc(C)cc1C)C(=O)O (some centres not stated)	6	8%	3%	7%	x	8%
COCCOC(=O)c1c(C)n(C)c2ccc(OC(=O)C3CC3)cc12	0	2%[46.1 µM]	4%	5%	10µM*	-17%
COc1ccccc1NC(=O)NNC(=O)CCN1CCOCC1	-1	x	x	13%	x	x
COc1ccc(NC(=O)CSc2nc(C3CC3)nc3ccccc23)c(OC)c1	-1	x	x	-11%	x	x
O=C(CCCN1C(=O)/C(=C/c2ccco2)SC1=S)Nc1ccccc1C(=O)O	2	-23%	u	50µM*	x	33%
CCCNC(=O)c1nn2c(C(F)(F)F)cc(-c3ccccc3)nc2c1Cl	0	x	x	16%	x	x
Cc1ccc(C)c(CNC(=O)Nc2ccccc2)c1	3	x	x	4%	x	x
CN1CCN(C2Cc3ccccc3Sc3ccc(Cl)cc32)CC1 (configuration not stated)	x	17%[46.1 µM]	-14%	-23%	-4%	10%
OC1CCN(C(=S)Nc2ccc(Nc3ccccc3)cc2)CC1	0	-12%	8%	18µM*	-7%	12%
COc1ccc(NC(=S)NNC(=S)Nc2cccc(C(F)(F)F)c2)cc1	-4	19%	4%	20µM*	0.45µM*	-2%
CCOc1c(C)cc(S(=O)(=O)NCc2ccccn2)c(C)c1C	0	x	x	17%	x	x
Cc1cc(-c2ccc(C)c(S(=O)(=O)Nc3cc(C)on3)c2)on1	x	x	x	9%	x	x
COc1ccc(-n2nnnc2SCC(=O)Nc2ccc3c(c2)OCCO3)c(OC)c1	3	-22%[46.1 µM]	0%	-17%	7.1µM*	0%
COC(=O)c1sccc1NC(=O)Nc1cccc([N+](=O)[O-])c1	-4	x	x	4%	x	x
CSc1ccccc1N=CC1=C(O)CC(C)(C)CC1=O	0	-14%[46.1 µM]	-19%	-1%	2µM*	1%
Cc1c2ccccc2c(CSC(=N)N)c2ccccc12	-5	x	69%	45µM*	14µM*!	5%[14.2 µM]
O=C1NN(c2ccc(Cl)c(Cl)c2)C(=O)/C1=C/c1cccc(OC(=O)c2cccs2)c1	8	-19%[46.1 µM]	4%	u	u	17%
O=C1NC(=O)C(c2ccccc2[N+](=O)[O-])=C1Nc1ccc(O)c(Cl)c1	-6	-26%[46.1 µM]	-2%	56µM*!	28µM*!	-35%
CCCCNC(=O)CSc1nc2cc(OC)c(OC)cc2c(=O)n1Cc1ccc(OC)cc1	x	-1%[46.1 µM]	8%	4%	2%	0%
Cn1c(=O)[nH]c(=O)c2c1nc(N1CCCCCC1)n2CCCSc1nnnn1-c1ccccc1	2	3%	-2%	u	2.5µM*	2%
CCc1ccccc1NC(=O)CCC(=O)c1cccs1	x	x	x	2%	x	x
CS(=O)(=O)c1sc2nc(-c3cccs3)cc(-c3ccccc3)c2c1N	1	10µM*	u	10µM*	u	66%
CCOc1ccc(-n2c(SCC(=O)O)nc3sc4c(c3c2=O)CCCC4)cc1	12	x	x	6%	x	x
COc1ccc(C(C[N+](=O)[O-])c2c(C)[nH]n(-c3ccccc3)c2=O)cc1 (configuration not stated)	-39*	x	x	40µM*	x	x
SMILES	FBPA coupling cs	NPSR antag	KDM4E inh	Sfp inh	ALDH1A1 block	RGS12 GoLoco inh
CCOC(=O)c1cc(-c2ccccc2)n(CC2CC(c3ccc(OC)cc3)=NO2)n1 (configuration not stated)	4	x	x	0%	x	x
O=[N+]([O-])c1cccc(-c2ccc(/C=N/n3c(-c4ccccc4)n[nH]c3=S)o2)c1	0	-9%[46.1 µM]	3%	-18%	0%	10%
O=C(O)c1cccc(Cn2c(Cl)c(/C=N/NC(=O)c3cc4ccccc4cc3O)sc2=O)c1	14	14%	-21%	u	10µM*	10%
C=CCOc1c(CNc2nccs2)cccc1OCC	0	-7%[46.1 µM]	-3%	4%	2.5µM*	12%
CCSc1nnc([C@H](Cc2ccccc2)NC(=O)OC(C)(C)C)o1	0	-7%[46.1 µM]	-1%	16%	u	2%
COc1ccc(/C=C(/C#N)C(=O)Nc2ccccc2C)cc1C(=O)O	2	-13%[46.1 µM]	u	-14%	5%	-10%
COc1ccc(C2=NN(S(C)(=O)=O)C(c3cccs3)C2)cc1OC (configuration not stated)	0	5%	u	6%	u	21%
CCCCCCCC/C=C\CCCCCCCC(N)=O	3	x	4%	0%	4%	22µM*!
C[n+]1cccc2ccc3c(c21)OC(N)=C(C#N)C3c1ccccc1 (configuration not stated)	-19	-2%	16µM*	-16%	x	-20%
COc1ccc(CC(=O)Nc2cc(C)ccc2O)cc1OC	-2	16%	10%	4%	x	6%
CCOc1ccc(C(=O)Nc2cccc3ncccc23)cc1Cl	3	x	x	-26%	x	x
COc1ccc(OC)c(C2C(C(C)=O)=C(O)C(=O)N2Cc2cccnc2)c1 (configuration not stated)	1	-4%[46.1 µM]	-4%	-10%	28µM*	0%
COc1ccc(C2c3c(ncn(CCCN4CCOCC4)c3=N)Oc3ccc4ccccc4c32)cc1OC (configuration not stated)	0	10µM*	-5%	0%	x	7%
O=C(CCC(=O)N1CCN(c2ccc(O)cc2)CC1)c1cccs1	-10	3%	u	25µM*	x	-3%
CNC1=CN(O)C(c2ccccc2)=c2cc(Cl)ccc2=N1	2	x	x	7%	14%	5%
COc1cc(OC)c(C2C(C(=O)O)c3ccccc3C(=O)N2C)cc1OC (configuration not stated)	-40*	0%[46.1 µM]	u	-14%	u	-1%
COc1ccccc1Nc1nc(-c2sc(NC(=O)c3ccc([N+](=O)[O-])cc3)nc2C)cs1	0	-15%[46.1 µM]	7%	-9%	16µM*	7%
Cc1ccc(S(=O)(=O)N2CCCCC2C(=O)N(C)c2ccccc2)cc1 (configuration not stated)	-1	x	x	8%	x	x
Cc1ccc(C(=O)NNC(=O)CSc2n[nH]c(-c3cccnc3)n2)cc1	2	7%	1%	-50%	3%	93%

Source: PubChem BioAssay (National Center for Advancing Translational Sciences (NCATS))
